G9a block: qHTS Assay for Inhibitors of Histone Lysine Methyltransferase G9a. Potency, µM (top dose mostly 102 µM), inactives show at the highest dose activity, negative = inhibition, most hits filed as inhibitors. G9a H3K9 monomethylation, AlphaScreen, 2 h. 350,000 compounds, 8.8% hits; also: % is scaled to controls: 0 for no effect and ±100 for the full control effect; nearly all actives have a fitted effect of over 75% in size
Target sequence (Q96KQ7 913-1193 limits assumed): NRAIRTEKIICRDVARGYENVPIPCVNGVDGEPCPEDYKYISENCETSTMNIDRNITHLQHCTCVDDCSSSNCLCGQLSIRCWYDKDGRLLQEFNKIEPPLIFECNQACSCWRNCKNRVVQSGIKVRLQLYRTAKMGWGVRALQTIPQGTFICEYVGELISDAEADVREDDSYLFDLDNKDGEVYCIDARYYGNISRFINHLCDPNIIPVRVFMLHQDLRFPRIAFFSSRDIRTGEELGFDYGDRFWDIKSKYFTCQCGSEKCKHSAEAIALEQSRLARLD
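Readings reflect AlphaScreen signal from monomethyl-H3K9 antibody detection. HMT at 20 nM; substrate b-H3K9 500 nM; cofactor SAM 20 uM; 2 h RT reaction; compounds tested as titrations in qHTS with 15 min preincubation.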
BAZ2B inh: qHTS Assay for Inhibitors of BAZ2B. AID 504333, 2011. 360,000 compounds, 4.4% hits. Bromodomain adjacent to zinc finger domain protein 2B (Homo sapiens), Q9UIF8. Potency, µM (series often up to 114 µM), for the others: at the highest dose activity change, negative = inhibition, most hits filed as inhibitors. AlphaScreen BAZ2B-H3K14Ac peptide displacement; also: % is scaled to controls: 0 for no effect and ±100 for the full control effect; nearly all actives have a fitted effect of over 60% in size
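BAZ2B (50 nM) with biotin-H3(5-23)K14Ac peptide (50 nM) in PBS pH 7.4, 0.01% Tween-20, preformed 30 min, then compound 30 min at room temperature; top concentration 110uM. AlphaScreen streptavidin donor/nickel chelate acceptor beads (10 ug/mL final), 20 min dark, signal read.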
Sfp PPTase inh: qHTS Assay for Inhibitors of Bacillus subtilis Sfp phosphopantetheinyl transferase (PPTase); AID 1490, 2009; Biochemical Sfp PPTase activity, qHTS; Potency, µM, for the others: largest response in the series, negative = inhibition, actives largely listed as inhibitors; 310,000 compounds, 3.5% hits;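 also: the enzyme is Sfp with the accession as filed and its product quenches rhodamine fluorescence; 0% = enzyme reaction without inhibitor and -100% = no enzyme wells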
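After 15 min at room temperature with compound, 15 nM Sfp received 5 uM rhodamine-CoA plus 12.5 uM BHQ-2-ybbR (50 mM Hepes pH 7.6, 10 mM MgCl2). Rate came from the fluorescence difference over 30 min, ex 525/em 598 nm.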
JMJD2A Tudor inh: qHTS Assay for Inhibitors of JMJD2A-Tudor Domain | AlphaScreen JMJD2A-Tudor / H3K4me3 peptide binding | Potency, µM (titrated, usually from 114 µM), inactives show top-dose activity change, negative = inhibition, most hits filed as inhibitors | 390,000 compounds, 4.4% hits | AID 504339, 2011; also: % is scaled to controls: 0 for no effect and ±100 for the full control effect; nearly all actives have a fitted effect of over 50% in size
HP1b chromo inh: HTS for Inhibitors of HP1-beta Chromodomain Interactions with Methylated Histone Tails. AlphaScreen HP1-beta / biotin-H3K9me3 peptide binding. Chromobox protein homolog 1 (Homo sapiens), P83916. Potency, µM (doses to about 114 µM), for inactives: top-dose activity change, negative = inhibition, actives largely listed as inhibitors. 390,000 compounds, 0.56% hits; also: nearly all actives have a fitted effect of over 70% in size
Target sequence (P83916 whole entry, looked up): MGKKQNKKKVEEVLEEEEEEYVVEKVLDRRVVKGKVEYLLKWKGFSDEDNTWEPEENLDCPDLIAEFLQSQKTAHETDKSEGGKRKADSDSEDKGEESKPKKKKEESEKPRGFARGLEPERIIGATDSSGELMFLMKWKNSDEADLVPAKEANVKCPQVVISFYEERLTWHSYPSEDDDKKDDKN
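Compound inhibition of the preformed complex between 50 nM HP1-beta and 50 nM biotinylated H3K9me3 peptide was read by AlphaScreen. Buffer was PBS pH 7.4 with 0.01% Tween-20. Incubations ran 30 min at room temperature, with 10 ug/mL donor/acceptor beads.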
* hit, by the source's call; ? = inconclusive; · = not tested or not shown; [ ] = remark or other dose. Hits are enriched below; roughly 12% of the tested compounds scored in any of these assays. Calls follow the shape of the dose curve; as a rule, active = well fitted curve in the direction sought with a large enough effect; inconclusive = small, poorly fitted or top-dose-only effect, or another doubt; inactive = no such curve, though single readings can be large; an effect the other way counts as inactive or inconclusive. Potency is read from the fitted curve at half-maximal effect.

SMILES	G9a block	BAZ2B inh	Sfp PPTase inh	JMJD2A Tudor inh	HP1b chromo inh
COc1ccc(S(=O)(=O)n2oc(=O)cc2-c2ccccc2)cc1OC	?	56µM*	-25%	35µM*	4%
CCOC(=O)CCC(=O)Nc1nnc2n1CCS2	13µM*	?	·	40µM*	-7%[57 µM]
O=c1[nH]c(CSc2nnc(Cc3ccccc3)o2)nc2ccccc12	?	-3%	-13%	0%	30%
O=[N+]([O-])c1ccc(CSc2ccccn2)cc1	2%	-11%	-1%	-7%	18%
Cc1nn(CCC(=O)NCCc2ccccc2Cl)c(=O)c2nn(-c3ccccc3)c(C)c12	-1%	-6%	14%	-17%	-5%
COc1cnc(-c2ccccc2)nc1Oc1ccccc1C	-63%	47%	-2%	103%	111%
COc1ccc(/C=C2/SC(=S)N(Cc3ccccc3)C2=O)cc1O	22%	-7%	-10%	?	-5%
Cc1[nH]c2ccccc2c1/C=N/Nc1nc2ccccc2[nH]1	40µM*	28µM*	11%	45µM*	?
Cc1sc(NC(=O)c2cccs2)nc1-c1ccccc1	-51%	-1%	15%	-26%	31%
Fc1ccccc1-c1cc2ncccc2cn1	-4%[0.501 µM]	56µM*	·	?	46%
O=C(NCC(c1ccc2c(c1)OCO2)N1CCN(c2ccccc2)CC1)C(=O)Nc1ccc(F)cc1 (centres undefined)	1%[59 µM]	-1%	·	-16%	16%[57 µM]
CCOc1ccc(C(=O)CSCCC(=O)O)cc1	32µM*	·	25µM*	-12%	45%
O=C1c2cccnc2C(Nc2ccccc2)N1Cc1ccco1 (centres undefined)	25µM*	56µM*	50µM*	32µM*	11%
Cc1ccc2cc(CN(CCN3CCOCC3)Cc3nnnn3Cc3ccco3)c(=O)[nH]c2c1C	56µM*	7%	-25%	-7%	38%
Cc1cccc(NCc2ccc(N(C)C)cc2)n1	50µM*	40µM*	4%	50µM*	?
CCCc1cc(=O)[nH]c(SCC(=O)Nc2cccc(S(=O)(=O)N3CCCCC3)c2)n1	-43%[59 µM]	-13%	·	-11%	45%
O=C(CN1CCN(C(=O)c2cncn2-c2ccc(F)cc2)CC1)Nc1ccccc1C(F)(F)F	17%[2.33 µM]	5%	·	-8%	42%
COC(=O)NC(/C=C/c1ccccc1)[C@]1(C(C)=O)CCCC1=O (some centres undefined)	·	·	31%	·	·
CO/N=C/C=C1/N(C)c2ccccc2C1(C)C	50µM*	?	14%	-13%	16%
O=C(N/N=C/c1cn(-c2ccccc2)nc1-c1cccs1)c1ccc(Cl)cc1	3%[59 µM]	0%	-5%	-26%	13%
O=S(=O)(c1ccc(Br)cc1)N1CCCC1c1nc2ccccc2s1 (centres undefined)	-6%[59 µM]	8%	7%	-3%	56%
COc1ccc2nc(SCC(=O)NC(C)(C)C)[nH]c2c1	48%	-4%	14%	-17%	13%
CC(C)(C)c1ccc(OCCn2ccccc2=O)cc1	5%	3%	10%	3.5µM*	17%
O=C(O)CCCNc1n[nH]c(=O)[nH]c1=O	14µM*	?	-11%	-10%	35%
O=C(O)c1ccc(N/N=C/C=C/c2ccc([N+](=O)[O-])o2)cc1	32µM*	40µM*	?	45µM*	?
SMILES	G9a block	BAZ2B inh	Sfp PPTase inh	JMJD2A Tudor inh	HP1b chromo inh
Cc1cc(C)n2nc(C(=O)N3CCOCC3)nc2n1	-30%[59 µM]	-8%	5%	-5%[57.1 µM]	22%
CC(=O)c1cc2c(O)c(O)ccc2o1	4µM*	-30%	56µM*	?	15%
COc1ccccc1/C=C/C=N/n1c(-c2ccccn2)n[nH]c1=S	1.6µM*	14µM*	2%	8.9µM*	8%
O=C(CCc1nnc2ccc(NCc3ccco3)nn12)N1CCN(c2ccccc2)CC1	-16%	50µM*	3%	40µM*	-23%
CCCC(=O)Oc1cccc(C2NC(=O)c3ccccc3O2)c1 (centres undefined)	-7%[0.501 µM]	3%	7%	-14%	51%
CCCCn1c2ccc(F)cc2c2nnc(SCCN(CC)CC)nc21	-6%[59 µM]	-34%	·	-5%	16%
CCOCc1nnc(NC(=O)c2cc(OC)cc(OC)c2)s1	32µM*	-16%	-13%	-27%	21%
CC(Nc1ccc2c(c1)OCCO2)C(=O)N1CCc2ccccc21 (centres undefined)	?	45µM*	1%	?	4%
COc1cccc(CN(C(=O)/C=C/c2ccco2)C2CCS(=O)(=O)C2)c1 (centres undefined)	18µM*	-29%	25µM*	-19%	10%
COCc1nnc(NC(=O)c2ccc(S(=O)(=O)N3CCCC3)cc2)o1	3%	20µM*	-19%	13µM*	29%
Cc1csc(NC(=O)c2nc3nc(C)cc(C)n3n2)n1	?	?	-16%	79µM*	4%
O=C(Nc1ccc2c(c1)nc1n2CCN(Cc2ccccc2)C1)NC1CCCCC1	22µM*	-3%	-1%	-23%	22%
CCOC(=O)C1=C(CN2CCN(c3ccc(C)cc3C)CC2)NC(=O)NC1c1ccc(OC)cc1 (centres undefined)	-38%[59 µM]	-30%	·	-30%	-3%
CN(CC(=O)Nc1cccc(F)c1)C(=O)CCc1nc2ccccc2c(=O)[nH]1	45µM*	12%	·	-18%	11%
Cc1nc2ccc(S(=O)(=O)N(C)CC(=O)NCc3ccc4c(c3)OCO4)cc2s1	10%[2.33 µM]	0%	19%	-8%	5%
CCCCNC(=S)N1CCn2cccc2C1c1ccccc1 (centres undefined)	56µM*	·	7%	-24%	7%
Cc1ccc(OCC(=O)NC(=S)Nc2cccc(NC(=O)c3ccc(Cl)cc3Cl)c2)cc1	11%[59 µM]	7%	4%	-10%	10%
O=C(CSc1n[nH]c(-c2ccccc2Cl)n1)NCCc1ccccc1	-5%[59 µM]	1%	·	-14%	17%[57 µM]
CCCCOC(=O)C1C2CCC(O2)C1C(=O)OCC (centres undefined)	·	·	·	-9%	22%
